Measurements as given in PubChem BioAssay AID720605 (Broad Institute, 2013).
Measured potencies and affinities stand elsewhere. Activity calls are given as the source filed them.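 The calls were made as follows: active = cell viability signal falls with a fitted half-maximal concentration within twice the top dose at all three treatment times; inconclusive = treatment times give differing calls; inactive = every treatment time called inactive.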

Assay: cytotoxicity in U-251 CNS tumor cells – cell-based, Alamar Blue fluorescence, 8/24/48 h, dry powder, HRAS target identification, dose response (AID 720605)

Row | SMILES | outcome
1 | Cc1onc(C(=O)N2CCN(C(c3ccncc3)c3ccncc3)CC2)c1[N+](=O)[O-] | inactive
2 | CCC(=O)N(c1ccc(OC)c(Cl)c1)C(C(=O)NCCc1ccccc1)c1cccs1 (configuration not stated) | inactive
